# Source: PubChem BioAssay (NCATS)
# “And” between values parts separate entries of the source, which are not always exact repeats. Identical values can stand only once. Results filed as inconclusive are left out. Entries that show only a call come without a potency. The source made the active and inactive calls. Unless noted, calls follow the shape of the full dose curve.
# Key:
# [1] = MultiTox-Fluor Cytotoxicity Assay - LYMP1-001 - Live Cells (AID 947; active = well fitted curve in the direction sought with a large enough effect; an effect the other way counts as inactive or inconclusive)
# [2] = Cell Viability - LYMP2-015 (AID 971; active = well fitted curve in the direction sought with a large enough effect; an effect the other way counts as inactive or inconclusive;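 also: cells exposed to compound for 24 h; nearly all actives have a fitted effect of over 55% in size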)
# Method in brief: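 Cells are seeded at 2500 per well and incubated 5 hr at 37 C. Compounds are added across a concentration series for 24 hr at 37 C. CellTiter-Glo is added, and luminescence is read after 30 min at room temperature.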
# [3] = Cell Viability - LYMP2-024 (AID 988; active = well fitted curve in the direction sought with a large enough effect; an effect the other way counts as inactive or inconclusive; also: nearly all actives have a fitted effect of over 60% in size)
# Method in brief: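 qHTS cytotoxicity, human lymphoblastoid line, complete medium; 24 h cpd treatment, 37 C; CellTiter-Glo ATP luminescence readout; tetraoctylammonium bromide positive control; AC50 via Hill fit.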
# [4] = qHTS assay for small molecule antagonists of peroxisome proliferator-activated receptor delta signaling (AID 588535; active = well fitted inhibition curve with a large enough effect in the signal ratio, with a control signal flat, not every such curve was filed as active; the % refers to the signal ratio;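 as to max response: cells co-treated with a PPAR-delta agonist as stimulator during compound exposure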); conditions: HEK293T PPARd-UAS-bla, beta-lactamase FRET ratio, 18 h; 460 nm channel
# Method in brief: (§1)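 Inhibition of PPAR-delta response element-driven beta-lactamase expression is measured in HEK293T cells exposed to a compound titration series for 18 hrs at 37 C. Half-maximal inhibition comes from Hill equation fitting.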
# [5] = molecular target: Peroxisome proliferator-activated receptor delta (Homo sapiens) (UniProt Q03181); test: as above
# Method in brief: as §1
# [6] = molecular target: Peroxisome proliferator-activated receptor gamma (Homo sapiens) (UniProt P37231); test: qHTS assay for small molecule antagonists of peroxisome proliferator-activated receptor gamma signaling (AID 588537; active = well fitted inhibition curve with a large enough effect in the signal ratio, with a control signal flat, not every such curve was filed as active; the % refers to the signal ratio;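 also: reporter cells co-stimulated with 50 nM rosiglitazone agonist during compound treatment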)
# Method in brief: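 Compounds are tested as concentration series for inhibition of rosiglitazone-driven (50 nM) reporter expression in GeneBLAzer PPAR-gamma-UAS-bla HEK293 cells. After 16 h at 37 C, CCF4 substrate is added for 2 h at room temperature and blue/green fluorescence is measured.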
# [7] = molecular target: Thyroid hormone receptor beta (Homo sapiens) (UniProt P10828); test: qHTS assay for small molecule agonists of thyroid hormone receptor beta signaling (AID 588545)
# Method in brief: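 TR-UAS-bla-GripTite HEK 293 cells in medium with 2% charcoal/dextran FBS, 0.1 mM NEAA and 1 mM sodium pyruvate were treated with titrated compounds for 18 hrs at 37 C. Beta-lactamase reporter was read with CCF4 dye (ex 405, em 460/530 nm); EC50 from Hill fits.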
# [8] = molecular target: Thyroid hormone receptor beta (Homo sapiens) (UniProt P10828); test: qHTS assay for small molecule antagonists of thyroid hormone receptor beta signaling (AID 588547; active = well fitted inhibition curve with a large enough effect in the signal ratio, with a control signal flat, not every such curve was filed as active; the % refers to the signal ratio;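 also: cells stimulated with 0.4 nM T3 agonist during compound exposure; series mostly up to about 77 µM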); conditions: TR-UAS-bla HEK293, beta-lactamase ratio, antagonist mode, 18 h
# Method in brief: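 TR-UAS-bla GripTite HEK293 cells in 2% charcoal/dextran FBS medium were preincubated 4 h at 37 C, given compound (0.59 nM to 92 uM) plus 0.4 nM T3 (final) for 18 h, then CCF4 for 2 h at RT; Hill fit gave IC50.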
# [9] = molecular target: Voltage-gated inwardly rectifying potassium channel KCNH2 (Homo sapiens) (UniProt Q12809); test: qHTS Assay for Small Molecule Inhibitors of the Human hERG Channel Activity (AID 588834; active = well fitted curve in the direction sought with a large enough effect; an effect the other way counts as inactive or inconclusive;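 also: lower thallium flux fluorescence means stronger hERG block; nearly all actives have a fitted effect of over 50% in size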; also: potency is read from the fitted curve at half-maximal effect)
# Method in brief: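 Thallium serves as surrogate for K+ influx through BacMam-delivered hERG in U2OS cells. Compounds are added for about 10 minutes after dye loading; stimulation buffer then starts flux, monitored kinetically on FDSS.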
# [10] = qHTS assay for small molecule agonists of the antioxidant response element (ARE) signaling pathway (AID 651741; active = well fitted activation curve with a large enough effect in the signal ratio; the % refers to the signal ratio; also: potency is read from the fitted curve at half-maximal effect)
# Method in brief: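 Reporter: beta-lactamase under ARE, stably in HepG2. Exposure: 16 h, 37 C, compounds delivered in DMSO by pin tool after 5 h cell preincubation. Readout: FRET substrate fluorescence after 2 h at RT.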
# [11] = qHTS assay for small molecule activators of the nuclear factor-kappa B (NF-kB) signaling pathway (AID 651749; active = well fitted activation curve with a large enough effect in the signal ratio; the % refers to the signal ratio; also: series mostly up to about 77 µM); conditions: NF-kB-bla ME-180 cells, beta-lactamase FRET ratio, 16 h; stronger effect = higher value
# Method in brief: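 Human ME-180 cervical cells with an NF-kB-bla construct; compounds added via 23 nL pin transfer, DMSO as vehicle; incubation 16 hr. Reporter activity measured by FRET disruption.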
# [12] = qHTS assay for small molecule disruptors of the mitochondrial membrane potential - 1 hr assay (AID 651754); also: nearly all actives have a fitted effect of over 35% in size; also: potency is read from the fitted curve at half-maximal effect
# Method in brief: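 Loss of mitochondrial potential shifts the cationic dye from red mitochondrial aggregates to green cytoplasmic monomers. Cells (HepG2) are treated with compound for 1 hr before a 30 min dye incubation at 37C.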
# [13] = molecular target: Estrogen receptor (Homo sapiens) (UniProt P03372); test: qHTS assay for small molecule antagonists of estrogen receptor alpha signaling (AID 588513; active = well fitted curve in the direction sought with a large enough effect in the signal ratio, with a control signal flat, not every such curve was filed as active; the % refers to the signal ratio)
# Method in brief: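 ER-alpha-UAS-bla GripTite HEK 293 cells in 2% charcoal/dextran-treated FBS medium; compounds titrated (1:2, duplicate), then stimulated with 0.5 nM 17-beta-estradiol for 18 h at 37C. CCF4 beta-lactamase fluorescence; Hill-fit IC50 and efficacy.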
# [14] = molecular target: Glucocorticoid receptor (Homo sapiens) (UniProt P04150); test: qHTS assay for small molecule agonists of glucocorticoid receptor signaling (AID 588532; active = well fitted curve in the direction sought with a large enough effect in the signal ratio, with a control signal flat; the % refers to the signal ratio); conditions: HeLa MMTV-bla, beta-lactamase ratio, agonist, 18 h; stronger effect = higher value; percent of dexamethasone control, DMSO zero
# Method in brief: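 Titration series, up to 92 uM, applied to GRE-bla HeLa cells for 18 h at 37 C. Detection by CCF4 FRET substrate after 2 h at RT.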
# [15] = molecular target: Peroxisome proliferator-activated receptor gamma (Homo sapiens) (UniProt P37231); test: qHTS assay for small molecule agonists of peroxisome proliferator-activated receptor gamma signaling (AID 588536; active = well fitted curve in the direction sought with a large enough effect in the signal ratio, with a control signal flat, not every such curve was filed as active; the % refers to the signal ratio)
# Method in brief: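 Cells were plated and held 6–6.5 h at 37 C, then compounds were added as a titration series. After a further 16 h, CCF4 dye was loaded for 2 h at room temperature and emission at 460/530 nm recorded.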
# [16] = molecular target: Vitamin D3 receptor (Homo sapiens) (UniProt P11473); test: qHTS assay for small molecule antagonists of vitamin D receptor signaling (AID 588541);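 also: receptor activated by calcitriol during compound treatment; series mostly up to about 77 µM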
# Method in brief: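 VDR-UAS-bla HEK293T cells (2000/well, 2% charcoal-stripped FBS) were treated with titrated compounds plus 1-alpha,25-dihydroxyvitamin D3 (50 nM or 3 nM final) for 16 h at 37 C. CCF4 beta-lactamase fluorescence was read; Hill fits gave IC50.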
# [17] = qHTS assay for small molecule activators of the p53 signaling pathway (AID 651743; active = well fitted activation curve with a large enough effect in the signal ratio, not every such curve was filed as active; the % refers to the signal ratio; also: series mostly up to about 92 µM); conditions: HCT-116 p53RE-bla, beta-lactamase FRET ratio, 16 h; activation: stronger effect = higher value
# Method in brief: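 Agonist-mode quantitative HTS in HCT-116 cells carrying a p53-response-element beta-lactamase reporter; 16 h compound treatment at 37 C, then FRET substrate loading for 2 h at room temperature and fluorescence read.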
# [18] = molecular target: Glucocorticoid receptor (Homo sapiens) (UniProt P04150); test: qHTS assay for small molecule antagonists of glucocorticoid receptor signaling (AID 588533; active = well fitted inhibition curve with a large enough effect in the signal ratio, with a control signal flat, not every such curve was filed as active; the % refers to the signal ratio;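 also: cells stimulated with 2 nM dexamethasone as agonist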)
# Method in brief: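 Antagonist-mode qHTS: compound titrations added to GRE-bla HeLa cells, then dexamethasone 2 nM final; 18 h, 37 C. CCF4 FRET fluorescence normalized to dexamethasone and DMSO; IC50 from Hill fit.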
# [19] = molecular target: Peroxisome proliferator-activated receptor delta (Homo sapiens) (UniProt Q03181); test: qHTS assay for small molecule agonists of peroxisome proliferator-activated receptor delta signaling (AID 588534)
# Method in brief: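 Agonist-mode qHTS; reporter cells, 5 hrs 37 C pre-incubation; compound titration, 18 hrs 37 C; CCF4 dye, 2 hrs RT; fluorescence read. EC50/efficacy via Hill fit.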
# [20] = molecular target: Bile acid receptor (Homo sapiens) (UniProt Q96RI1); test: qHTS assay for small molecule agonists of farnesoid X receptor signaling (AID 588527); conditions: HEK293T FXR-UAS-bla, beta-lactamase ratio, 16 h; stronger effect = higher value; also: series mostly up to about 77 µM
# Method in brief: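 FXR-UAS-bla HEK293T cells (10% dialyzed FBS) preincubated 5-7 h at 37 C, then compounds at up to 92 uM for 16 h at 37 C. CCF4 beta-lactamase read-out after 2 h RT. Normalized to chenodeoxycholic acid (100 uM) and DMSO; Hill fit gave EC50 and efficacy.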
# Chain of Peroxisome proliferator-activated receptor gamma (Homo sapiens) (P37231 whole entry, looked up): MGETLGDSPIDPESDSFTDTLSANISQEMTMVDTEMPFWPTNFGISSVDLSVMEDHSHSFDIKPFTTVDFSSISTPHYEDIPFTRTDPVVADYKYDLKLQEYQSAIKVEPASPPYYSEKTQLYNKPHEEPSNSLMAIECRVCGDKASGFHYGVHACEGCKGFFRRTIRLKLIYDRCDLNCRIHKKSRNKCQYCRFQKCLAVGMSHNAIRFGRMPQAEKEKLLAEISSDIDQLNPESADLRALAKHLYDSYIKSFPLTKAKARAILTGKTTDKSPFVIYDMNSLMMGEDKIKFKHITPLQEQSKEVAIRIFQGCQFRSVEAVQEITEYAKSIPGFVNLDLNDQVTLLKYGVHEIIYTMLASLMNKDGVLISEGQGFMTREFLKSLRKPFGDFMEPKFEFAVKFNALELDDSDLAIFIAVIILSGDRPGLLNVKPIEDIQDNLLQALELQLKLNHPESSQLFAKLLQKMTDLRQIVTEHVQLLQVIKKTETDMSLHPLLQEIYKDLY
# Chain of Voltage-gated inwardly rectifying potassium channel KCNH2 (Homo sapiens) (Q12809 whole entry, looked up): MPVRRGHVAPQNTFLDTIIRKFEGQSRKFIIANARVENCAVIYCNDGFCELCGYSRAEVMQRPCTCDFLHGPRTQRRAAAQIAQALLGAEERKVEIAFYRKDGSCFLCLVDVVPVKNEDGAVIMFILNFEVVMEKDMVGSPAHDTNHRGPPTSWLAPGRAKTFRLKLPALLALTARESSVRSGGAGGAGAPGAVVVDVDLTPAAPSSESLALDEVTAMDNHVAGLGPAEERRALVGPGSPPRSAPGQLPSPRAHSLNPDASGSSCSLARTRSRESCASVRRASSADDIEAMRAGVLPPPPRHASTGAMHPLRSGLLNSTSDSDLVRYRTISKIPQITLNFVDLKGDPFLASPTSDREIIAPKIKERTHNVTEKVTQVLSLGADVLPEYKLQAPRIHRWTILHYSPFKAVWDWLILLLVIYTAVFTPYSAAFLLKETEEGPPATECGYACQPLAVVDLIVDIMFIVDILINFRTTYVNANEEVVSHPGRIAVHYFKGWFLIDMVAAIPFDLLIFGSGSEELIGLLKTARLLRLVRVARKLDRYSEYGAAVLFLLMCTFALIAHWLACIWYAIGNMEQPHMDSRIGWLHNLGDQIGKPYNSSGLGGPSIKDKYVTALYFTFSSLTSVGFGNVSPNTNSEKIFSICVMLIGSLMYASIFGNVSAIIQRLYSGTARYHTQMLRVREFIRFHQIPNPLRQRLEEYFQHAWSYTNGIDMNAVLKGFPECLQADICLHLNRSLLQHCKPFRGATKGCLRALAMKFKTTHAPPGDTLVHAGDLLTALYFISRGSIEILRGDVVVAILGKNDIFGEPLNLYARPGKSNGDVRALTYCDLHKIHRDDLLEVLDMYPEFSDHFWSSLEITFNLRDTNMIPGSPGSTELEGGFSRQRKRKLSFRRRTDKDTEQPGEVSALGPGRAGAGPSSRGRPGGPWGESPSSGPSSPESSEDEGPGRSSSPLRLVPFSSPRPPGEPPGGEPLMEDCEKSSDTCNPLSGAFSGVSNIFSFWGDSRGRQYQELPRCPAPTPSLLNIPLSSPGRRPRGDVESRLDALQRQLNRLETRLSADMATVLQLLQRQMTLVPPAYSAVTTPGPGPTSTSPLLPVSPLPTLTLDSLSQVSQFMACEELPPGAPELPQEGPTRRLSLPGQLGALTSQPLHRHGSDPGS
# Chain of Peroxisome proliferator-activated receptor delta (Homo sapiens) (Q03181 whole entry, looked up): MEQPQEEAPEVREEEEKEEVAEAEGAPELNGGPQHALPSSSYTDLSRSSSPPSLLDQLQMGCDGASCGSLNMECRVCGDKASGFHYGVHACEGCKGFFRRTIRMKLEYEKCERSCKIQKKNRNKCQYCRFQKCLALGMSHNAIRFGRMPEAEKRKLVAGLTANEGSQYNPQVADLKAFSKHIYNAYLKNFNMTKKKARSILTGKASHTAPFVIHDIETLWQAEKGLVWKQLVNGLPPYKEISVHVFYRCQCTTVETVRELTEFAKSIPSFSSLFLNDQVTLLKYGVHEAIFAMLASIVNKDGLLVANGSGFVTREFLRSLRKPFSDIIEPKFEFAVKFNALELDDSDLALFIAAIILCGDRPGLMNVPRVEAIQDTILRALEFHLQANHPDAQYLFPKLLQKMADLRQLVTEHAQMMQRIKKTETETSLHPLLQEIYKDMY
# Chain of Vitamin D3 receptor (Homo sapiens) (P11473 whole entry, looked up): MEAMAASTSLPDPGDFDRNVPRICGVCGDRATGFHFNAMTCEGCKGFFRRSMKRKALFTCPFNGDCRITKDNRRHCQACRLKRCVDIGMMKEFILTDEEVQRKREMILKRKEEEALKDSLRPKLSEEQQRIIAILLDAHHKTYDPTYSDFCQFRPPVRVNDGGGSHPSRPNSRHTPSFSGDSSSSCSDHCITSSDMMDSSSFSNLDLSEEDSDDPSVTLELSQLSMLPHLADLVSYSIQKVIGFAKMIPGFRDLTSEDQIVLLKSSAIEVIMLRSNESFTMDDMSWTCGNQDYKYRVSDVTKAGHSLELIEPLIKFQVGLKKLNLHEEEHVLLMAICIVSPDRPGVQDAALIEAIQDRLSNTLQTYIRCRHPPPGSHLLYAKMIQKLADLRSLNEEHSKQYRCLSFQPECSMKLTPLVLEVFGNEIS
# Chain of Estrogen receptor (Homo sapiens) (P03372 whole entry, looked up): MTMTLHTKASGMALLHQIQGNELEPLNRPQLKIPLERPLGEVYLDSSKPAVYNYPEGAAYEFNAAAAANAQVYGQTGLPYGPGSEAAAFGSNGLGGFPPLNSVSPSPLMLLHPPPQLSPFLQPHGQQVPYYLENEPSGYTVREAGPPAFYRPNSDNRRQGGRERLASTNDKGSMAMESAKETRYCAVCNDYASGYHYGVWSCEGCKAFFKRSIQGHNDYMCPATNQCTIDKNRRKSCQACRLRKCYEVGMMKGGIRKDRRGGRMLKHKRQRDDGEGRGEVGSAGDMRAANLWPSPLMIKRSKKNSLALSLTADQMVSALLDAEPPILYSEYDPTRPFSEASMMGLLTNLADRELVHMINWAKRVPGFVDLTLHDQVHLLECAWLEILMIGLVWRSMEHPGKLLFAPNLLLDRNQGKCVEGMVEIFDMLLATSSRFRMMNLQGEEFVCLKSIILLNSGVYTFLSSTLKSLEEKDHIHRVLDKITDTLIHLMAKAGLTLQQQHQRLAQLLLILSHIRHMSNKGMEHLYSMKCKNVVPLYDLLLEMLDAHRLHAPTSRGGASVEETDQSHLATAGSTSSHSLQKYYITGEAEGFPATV
# Chain of Thyroid hormone receptor beta (Homo sapiens) (P10828 whole entry, looked up): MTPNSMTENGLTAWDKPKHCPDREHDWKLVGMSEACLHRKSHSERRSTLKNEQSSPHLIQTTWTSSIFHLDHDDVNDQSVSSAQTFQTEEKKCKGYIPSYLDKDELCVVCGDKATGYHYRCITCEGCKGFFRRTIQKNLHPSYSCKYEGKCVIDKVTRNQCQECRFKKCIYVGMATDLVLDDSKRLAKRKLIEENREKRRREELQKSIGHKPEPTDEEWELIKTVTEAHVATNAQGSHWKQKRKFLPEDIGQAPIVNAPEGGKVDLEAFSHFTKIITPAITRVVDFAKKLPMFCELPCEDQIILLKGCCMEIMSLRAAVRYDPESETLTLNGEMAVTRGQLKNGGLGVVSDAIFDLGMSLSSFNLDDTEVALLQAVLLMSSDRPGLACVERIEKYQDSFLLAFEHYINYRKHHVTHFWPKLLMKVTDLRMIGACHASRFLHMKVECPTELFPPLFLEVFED
# Chain of Glucocorticoid receptor (Homo sapiens) (P04150 whole entry, looked up): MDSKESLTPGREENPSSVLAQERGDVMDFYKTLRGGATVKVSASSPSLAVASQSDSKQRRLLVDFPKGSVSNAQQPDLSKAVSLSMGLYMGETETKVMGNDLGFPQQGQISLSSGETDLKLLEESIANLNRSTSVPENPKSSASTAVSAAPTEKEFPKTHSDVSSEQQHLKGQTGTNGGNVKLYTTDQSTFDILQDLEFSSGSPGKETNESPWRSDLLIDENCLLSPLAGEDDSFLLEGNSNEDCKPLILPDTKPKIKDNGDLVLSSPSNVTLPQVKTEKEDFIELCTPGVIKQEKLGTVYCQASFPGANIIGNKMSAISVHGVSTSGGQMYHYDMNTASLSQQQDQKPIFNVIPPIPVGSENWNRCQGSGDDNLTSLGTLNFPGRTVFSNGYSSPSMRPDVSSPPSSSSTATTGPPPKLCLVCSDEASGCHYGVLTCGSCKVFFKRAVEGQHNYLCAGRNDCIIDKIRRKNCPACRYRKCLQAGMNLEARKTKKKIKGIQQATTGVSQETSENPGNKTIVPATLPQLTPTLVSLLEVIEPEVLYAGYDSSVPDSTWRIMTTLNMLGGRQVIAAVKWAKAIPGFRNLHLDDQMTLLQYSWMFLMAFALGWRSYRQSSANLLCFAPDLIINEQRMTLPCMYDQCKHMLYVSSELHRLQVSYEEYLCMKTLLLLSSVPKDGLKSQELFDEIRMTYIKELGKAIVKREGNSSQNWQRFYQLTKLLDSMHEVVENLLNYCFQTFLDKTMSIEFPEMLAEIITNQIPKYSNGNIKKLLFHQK
# Chain of Bile acid receptor (Homo sapiens) (Q96RI1 whole entry, looked up): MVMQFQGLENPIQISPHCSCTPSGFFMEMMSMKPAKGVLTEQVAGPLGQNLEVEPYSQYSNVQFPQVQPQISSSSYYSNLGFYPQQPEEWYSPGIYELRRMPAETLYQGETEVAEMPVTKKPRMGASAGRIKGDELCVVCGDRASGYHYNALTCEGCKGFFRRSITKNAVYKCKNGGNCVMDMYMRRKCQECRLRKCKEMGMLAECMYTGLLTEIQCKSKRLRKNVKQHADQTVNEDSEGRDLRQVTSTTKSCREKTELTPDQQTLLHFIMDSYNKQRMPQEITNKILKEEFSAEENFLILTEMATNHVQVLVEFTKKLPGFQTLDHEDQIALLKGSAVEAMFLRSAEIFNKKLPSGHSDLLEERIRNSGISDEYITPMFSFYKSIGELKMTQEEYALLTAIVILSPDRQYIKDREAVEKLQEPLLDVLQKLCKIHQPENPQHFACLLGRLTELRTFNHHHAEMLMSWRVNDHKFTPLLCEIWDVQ
SMILES,outcome [1],Potency [2],Potency [3],max response [4],outcome [5],Potency [6],Potency [7],activity change % (negative = inhibition) [8],Potency [9],Potency [10],activation [11],Potency [12],Potency [13],activation [14],outcome [15],outcome [16],activation [17],outcome [18],outcome [19],activation [20]
CC(Cl)(Cl)Cl,inactive,inactive,inactive,-34.9% and 9.34%,inactive,inactive,inactive,0.316% (inactive) and -7.15% (inactive),inactive,inactive,-0.312% (inactive) and 0.328% (inactive),inactive,–,–,–,–,–,–,–,–
O=C(Cl)OCc1ccccc1,inactive,inactive,inactive,–,–,–,–,–,inactive,inactive,-0.156% (inactive),inactive,inactive,-1.41% (inactive),inactive,inactive,-2.98% (inactive),–,–,–
CCCCCCCCCCCOC(=O)c1ccccc1C(=O)OCCCCCCCCCCC,inactive,–,inactive,-38.8%,–,inactive,inactive,–,inactive,inactive,-0.4% (inactive),inactive,inactive,3.4% (inactive),inactive,inactive,–,inactive,inactive,–
Cc1ccccc1[N+](=O)[O-],inactive,–,inactive,-51%,inactive,inactive,inactive,6.46% (inactive),–,–,3.11% (inactive),–,inactive,-7.47% (inactive),–,inactive,1.69% (inactive),inactive,inactive,–
N#CCCCCC#N,inactive,inactive,inactive,–,–,–,inactive,-18.7% (inactive),inactive,inactive,–,inactive,–,-2.66% (inactive),inactive,inactive,–,–,inactive,-2.39% (inactive)
COc1cc(-c2ccc(N)c(OC)c2)ccc1N,inactive,inactive,inactive,17.7% and -36%,inactive,inactive,inactive,–,–,1.06 µM (active) and 2.17 µM (active),0.354% (inactive) and 3.2% (inactive) and 2.92% (inactive),37.6 µM (active),–,–,–,–,0.265% (inactive) and -0.413% (inactive) and 0.709% (inactive),–,inactive,–
N#C/C(N)=C(/N)C#N,inactive,–,inactive,–,–,inactive,inactive,-2.94% (inactive),inactive,–,-1.05% (inactive),inactive,inactive,-0.556% (inactive),inactive,inactive,–,–,inactive,–
ClCc1ccccn1,–,inactive,inactive,3.34%,inactive,inactive,–,-1.68% (inactive),inactive,inactive,–,inactive,inactive,7.32% (inactive) and 6.72% (inactive),–,inactive,-0.689% (inactive) and -0.994% (inactive),inactive,inactive,–
Cc1cc(Cl)ccc1O,inactive,inactive,inactive,–,–,inactive,inactive,–,inactive,–,0.374% (inactive),inactive,–,0.519% (inactive),inactive,inactive,-0.272% (inactive),–,inactive,-2.04% (inactive)
COc1c(C(C)(C)C)cc([N+](=O)[O-])c(C)c1[N+](=O)[O-],–,inactive,inactive,–,–,inactive,–,24.1% (inactive),31.6 µM (active),inactive,-0.667% (inactive),inactive,inactive,-4.08% (inactive),–,inactive,–,inactive,inactive,–
Cc1cc(-c2cc(C)c(N)c(C)c2)cc(C)c1N,inactive,inactive,inactive,7.84%,inactive,–,–,5.74% (inactive),inactive,–,0.737% (inactive),inactive,inactive,-0.885% (inactive),inactive,inactive,-3.17% (inactive),–,inactive,–
